{
  "source": "PubChem BioAssay AID651813",
  "about": "(National Center for Advancing Translational Sciences (NCATS), 2012)",
  "note": "The campaign covered roughly 2,100 compounds. About 1,100 (52%) were called active. Another 27% or so got no clear call; they are omitted. The set was probably picked from earlier hits. This is one part of the list. Unmarked numbers belong to inactive results. Calls come from the whole dose curve; as a rule, active = well fitted inhibition curve with a large enough effect; inconclusive = small, poorly fitted or top-dose-only effect; inactive = no such curve, though single readings can be large or run the other way. Potency is the fitted concentration of half-maximal effect.",
  "data": [
    {"target": "DNA dC->dU-editing enzyme APOBEC-3G (Homo sapiens) (UniProt Q9HC16)", "sequence (Q9HC16 whole entry, looked up)": "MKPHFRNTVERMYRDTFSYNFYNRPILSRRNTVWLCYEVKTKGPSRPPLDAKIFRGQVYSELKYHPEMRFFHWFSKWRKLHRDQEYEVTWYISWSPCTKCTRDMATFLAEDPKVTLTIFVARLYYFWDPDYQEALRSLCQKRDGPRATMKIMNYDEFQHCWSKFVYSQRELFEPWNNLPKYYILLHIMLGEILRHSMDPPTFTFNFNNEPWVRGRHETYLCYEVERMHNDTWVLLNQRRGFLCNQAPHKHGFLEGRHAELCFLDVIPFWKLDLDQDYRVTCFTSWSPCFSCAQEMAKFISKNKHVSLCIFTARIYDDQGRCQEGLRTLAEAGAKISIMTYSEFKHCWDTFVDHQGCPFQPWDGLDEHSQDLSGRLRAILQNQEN", "assay": "qHTS for inhibitors of Vif-A3G interactions: Cherry picks counterscreen;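 note: hits raise yellow fluorescence by blocking Vif-driven A3G-eYFP degradation; nearly all actives have a fitted effect of over 70% in size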;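 for max response: max response given as percent of control signal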", "conditions": "HeLa A3G-eYFP + Vif (tagged APOBEC3G with the HIV-1 protein that degrades it), eYFP fluorescence, 24 h", "procedure,_shortened": "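Readout is eYFP fluorescence (488 nm excitation, 500-530 nm emission) measured on Acumen Explorer after 24 h compound exposure, several concentrations, at 37 deg C. Cells: HeLa stably co-expressing Vif and C-terminally eYFP-tagged A3G; MG132 positive control.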", "units": {"max response": "%"}, "values": [
      {"smiles": "CC(C)(C)n1ncc2c(=O)n(CC(=O)NCc3ccc(F)cc3)cnc21", "Potency": "7.9 µM (active)"},
      {"smiles": "CCOC(=O)N1CCN(C(=O)c2ccccc2-c2ccccc2)CC1", "Potency": "5.59 µM (active)"},
      {"smiles": "CCCN1C=CC(=CC=C(C#N)C#N)C=C1", "Potency": "9.94 µM (active)"},
      {"smiles": "Cc1cccc(N2CCN(C(=O)c3cccc(N4CCCC4=O)c3)C(C)C2)c1", "note": "(stereo unspecified)", "Potency": "14 µM (active)"},
      {"smiles": "COc1ccc(C(=O)/C=C/Nc2ccc([N+](=O)[O-])cc2C)c(OC)c1", "Potency": "23.1 µM (active)"},
      {"smiles": "O=C(Oc1ccc(Cl)c2cccnc12)c1ccco1", "max response": 17.4},
      {"smiles": "O=C(c1ccccc1)C1C(=O)c2ccccc2C1=O", "max response": -3.97},
      {"smiles": "O=c1[nH]ncc2c3ccccc3n(Cc3cccc(Cl)c3)c12", "Potency": "18.4 µM (active)"},
      {"smiles": "O=[N+]([O-])c1ccccc1C=NNC(=S)NN=Cc1ccccc1[N+](=O)[O-]", "Potency": "8.86 µM (active)"},
      {"smiles": "Cc1ccc(NC(=O)CO/N=C/c2ccc(N(C)C)cc2)cc1", "Potency": "23.1 µM (active)"},
      {"smiles": "O=C(c1ccc(CS(=O)c2ccccc2Cl)o1)N1CCN(c2ccccc2F)CC1", "note": "(stereo unspecified)", "Potency": "2.91 µM (active)"},
      {"smiles": "CCOc1ccccc1C1NC(=O)c2ccccc2N1", "note": "(stereo unspecified)", "Potency": "2.5 µM (active)"},
      {"smiles": "CCOc1cc(N(CC)CC)ccc1/C=C(/C#N)c1nc2ccccc2[nH]1", "max response": 57.6},
      {"smiles": "Cc1c(C(=O)N2CCOCC2)[nH]c2c1C(=O)CC(c1ccccc1Cl)C2", "note": "(stereo unspecified)", "Potency": "8.86 µM (active)"},
      {"smiles": "CC(=O)Nc1ccc(CC(=O)NCCC(c2ccccc2)c2ccccc2)cc1", "Potency": "15.8 µM (active)"},
      {"smiles": "Cc1ccc(/C=N/NC(=O)c2cc(C)oc2C)cc1", "Potency": "9.94 µM (active)"},
      {"smiles": "COc1cc(C2c3cc4c(cc3OC(C)(N3CCCC3)C2C)OCO4)cc(OC)c1OC", "note": "(stereo unspecified)", "Potency": "0.994 µM (active)"},
      {"smiles": "C=CCSc1nnc(C)c(/C=C/Nc2ccc(Cl)cc2)n1", "Potency": "20.6 µM (active)"},
      {"smiles": "O=C1NC(=Nc2ccccc2Cl)S/C1=C\\c1cc([N+](=O)[O-])ccc1O", "max response": -33},
      {"smiles": "CCc1ccc2nc(SCC(=O)Nc3ccccc3N3CCOCC3)c(C#N)cc2c1", "Potency": "1.64 µM (active)"},
      {"smiles": "O=C1/C(=C/c2ccc(N3CCCC3)cc2)NC(=S)N1C1CC1", "Potency": "7.31 µM (active)"},
      {"smiles": "Cn1c(=O)c2cc(NC(=O)Cc3cccc4ccccc34)ccc2n1-c1ccccc1", "Potency": "11.2 µM (active)"},
      {"smiles": "CCCOc1ccc(NC(=O)CC2C(=O)N(c3ccc(OCC)cc3)C(=S)N2C2CC2)cc1", "note": "(stereo unspecified)", "max response": -18.2},
      {"smiles": "O=C(Nc1cc(=O)[nH]c(=O)[nH]1)c1cc(Cl)ccc1Cl", "Potency": "3.14 µM (active)"},
      {"smiles": "O=C1C=CC(O)(c2cc(=O)c3c(O)cc(O)cc3o2)C=C1", "Potency": "7.9 µM (active)"},
      {"smiles": "Cc1nc2ccc(NC(=O)c3cc(S(=O)(=O)N(C)c4ccccc4)ccc3Cl)cc2s1", "Potency": "16.4 µM (active)"},
      {"smiles": "COc1cccc(/C(O)=C/c2nc3ccc(C(=O)NCCc4cccc(C)c4)cc3[nH]c2=O)c1", "Potency": "13 µM (active)"},
      {"smiles": "NC(=O)C1CCN(c2nc3ccccc3nc2NS(=O)(=O)c2ccc(Br)cc2)CC1", "max response": -5.92},
      {"smiles": "COc1ccc(S(=O)(=O)Nc2cc(Sc3ncn[nH]3)c(O)c3ccccc23)cc1", "max response": -11.5},
      {"smiles": "Cc1c(C(=O)Nc2ccc(C(C)C)cc2)sc2nc3n(c(=O)c12)CCC3", "max response": 6.74},
      {"smiles": "C=CCOc1c(Cl)cc(C(=S)N2CCCC2)cc1OCC", "Potency": "15.8 µM (active)"},
      {"smiles": "O=C(CSc1n[nH]c(-c2ccccn2)n1)Nc1ccc(Cl)cc1", "max response": 17.5},
      {"smiles": "O=C(Nc1ccccc1-c1nc2ccccc2[nH]1)c1ccc(N2C(=O)CCC2=O)cc1", "Potency": "18.4 µM (active)"},
      {"smiles": "Cc1cc2nc3c(=O)n(C4CCCCC4)c(=O)[nH]c3nc2cc1N", "Potency": "7.31 µM (active)"},
      {"smiles": "COc1ccc(-c2ccnc(-c3ccc(O)cc3)n2)cc1", "Potency": "1.58 µM (active)"},
      {"smiles": "Cc1nnc(N2C(=O)c3cccc4c([N+](=O)[O-])ccc(c34)C2=O)s1", "Potency": "20.6 µM (active)"},
      {"smiles": "N#Cc1c(C(F)(F)F)cc(-c2ccco2)nc1SCc1ccccn1", "Potency": "16.4 µM (active)"},
      {"smiles": "CCN(CC)c1ccc2cc(C(N)=O)c(=N)oc2c1", "max response": 60.6},
      {"smiles": "COc1ccccc1NC(=O)c1oc2ccccc2c1NC(=O)c1cccc(OC)c1OC", "Potency": "5.8 µM (active)"},
      {"smiles": "CCC(C)n1c(NC(=O)c2ccccc2)c(C#N)c2nc3ccccc3nc21", "note": "(stereo unspecified)", "Potency": "18.4 µM (active)"},
      {"smiles": "O=C(C[n+]1cccc2cc(Cl)ccc21)c1ccc2ccccc2c1", "Potency": "23.1 µM (active)"},
      {"smiles": "CCN1CCc2c(sc(NC(=O)c3ccc(S(=O)(=O)N(CC)c4ccccc4)cc3)c2C(N)=O)C1", "Potency": "5.59 µM (active)"},
      {"smiles": "Cc1nc2c3cc(F)ccc3n(Cc3ccccc3)c2s1", "Potency": "7.04 µM (active)"},
      {"smiles": "CCOc1ccc(C(=O)COC(=O)Cc2n[nH]c(=O)c3ccccc23)cc1", "Potency": "15.8 µM (active)"},
      {"smiles": "Cc1c(=O)n(OCc2ccc(Cl)cc2)c2ccccc2[n+]1[O-]", "max response": -2.47},
      {"smiles": "Cc1cn2c(N)c(C=C3C=C(Cl)C(=O)C(Cl)=C3)c(=O)nc2s1", "max response": 34.2},
      {"smiles": "CN(C)c1ccc(/C=C/c2ccnc3ccccc23)cc1", "Potency": "20.6 µM (active)"},
      {"smiles": "COc1ccc(OC)c(NC(=O)c2cc(-c3cc(C)cc(C)c3O)n[nH]2)c1", "max response": -1.73},
      {"smiles": "CCc1ccc(N=Nc2ccc(O)c3[nH]cnc23)cc1", "Potency": "7.31 µM (active)"},
      {"smiles": "Cn1cccc1/C=C1\\CC(C(C)(C)C)C/C(=C\\c2cccn2C)C1=O", "note": "(stereo unspecified)", "Potency": "8.2 µM (active)"},
      {"smiles": "Cc1ccc(C(=O)c2cc([N+](=O)[O-])ccc2N2CCN(C)CC2)cc1", "Potency": "7.04 µM (active)"},
      {"smiles": "COc1ccc(-c2cc(NC(C)=O)c3ncc(-c4cc(OC)c(OC)c(OC)c4)n3c2)cn1", "Potency": "5.59 µM (active)"},
      {"smiles": "CCOC(=O)/C(=C/C1=CC(=C/N(C)C)/C(=O)O1)C(C)=O", "max response": 1.47},
      {"smiles": "CC(=Nc1ccccc1)C1=C(O)C(Cc2ccccc2)NC1=O", "note": "(stereo unspecified)", "Potency": "0.396 µM (active)"},
      {"smiles": "CCOC(=O)/C(C#N)=C\\C=C1C=CN(C)C=C1", "Potency": "2.31 µM (active)"},
      {"smiles": "Cc1[nH]c2ccccc2c1/C=N/Nc1ccc([N+](=O)[O-])cc1", "Potency": "8.2 µM (active)"}
    ]}
  ]
}
